# “And” between values parts separate entries of the source, which are not always exact repeats. Equal entries are not always repeated. The whole screen tested about 5,500 compounds, of which about 2,000 (36%) were called active. About 18% were inconclusive and are not listed. Rule as the data show it: active = normalized growth mostly below about 0.91 (no sharp cut-off); inconclusive = no clear call, values can overlap the other calls; inactive = mostly above about 0.92. The list shows a part of the results. The source holds several records for some structures; these can differ, active in one and inactive in another.
# Test: chemical genetic growth profiling, strain panel (AID 1159580);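 also: tested at 20 µM; growth read once vehicle control cultures reached saturation at 30 °C; 1 = growth at the plate median or of vehicle wells; lower values mean less growth of the strain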
# Details: growth OD
structure (smiles),measurement,setting,value
Cc1nc2sccn2c(=O)c1CCN1CCC(=C(c2ccc(F)cc2)c2ccc(F)cc2)CC1,normalized growth,"S. cerevisiae deletion strains, locus YAL013W, strain DEP1, stronger effect = lower value",0.65 (active) and 1.01 (inactive)
same,normalized growth,"S. cerevisiae deletion strains, locus YAL040C, strain CLN3, stronger effect = lower value",1 (inactive)
same,normalized growth,"S. cerevisiae deletion strains, locus YBR021W, strain FUR4, stronger effect = lower value",0.338 (active)
same,normalized growth,"S. cerevisiae deletion strains, locus YBR229C, strain ROT2, stronger effect = lower value",0.992 (inactive)
same,normalized growth,"S. cerevisiae deletion strains, locus YCL029C, strain bik1, stronger effect = lower value",0.885 (active)
same,normalized growth,"S. cerevisiae deletion strains, locus YCL061C, strain MRC1 (second series), stronger effect = lower value",1 (inactive)
same,normalized growth,"S. cerevisiae deletion strains, locus YDL035C, strain GPR1, stronger effect = lower value",0.536 (active)
same,normalized growth,"S. cerevisiae deletion strains, locus YDL074C, strain BRE1, stronger effect = lower value",0.395 (active)
same,normalized growth,"S. cerevisiae deletion strains, locus YDL101C, strain DUN1, stronger effect = lower value",0.758 (active)
same,normalized growth,"S. cerevisiae deletion strains, locus YDL134C, strain PPH21, stronger effect = lower value",0.404 (active)
same,normalized growth,"S. cerevisiae deletion strains, locus YDL185W, strain tfp1, stronger effect = lower value",1.01 (inactive)
same,normalized growth,"S. cerevisiae deletion strains, locus YDL192W, strain arf1, stronger effect = lower value",0.844 (active)
same,normalized growth,"S. cerevisiae deletion strains, locus YDR101C, strain arx1, stronger effect = lower value",0.945 (inactive)
same,normalized growth,"S. cerevisiae deletion strains, locus YDR150W, strain NUM1, stronger effect = lower value",0.802 (active) and 0.999 (inactive)
same,normalized growth,"S. cerevisiae deletion strains, locus YDR162C, strain NBP2, stronger effect = lower value",0.0773 (active)
same,normalized growth,"S. cerevisiae deletion strains, locus YDR318W, strain mcm21, stronger effect = lower value",0.865 (active)
same,normalized growth,"S. cerevisiae deletion strains, locus YDR363W, strain ESC2, stronger effect = lower value",1.01 (inactive)
same,normalized growth,"S. cerevisiae deletion strains, locus YDR388W, stronger effect = lower value",0.222 (active)
same,normalized growth,"S. cerevisiae deletion strains, locus YDR502C, strain sam2, stronger effect = lower value",0.832 (active)
same,normalized growth,"S. cerevisiae deletion strains, locus YEL061C, strain CIN8, stronger effect = lower value",0.672 (active)
same,normalized growth,"S. cerevisiae deletion strains, locus YER002W, strain NOP16, stronger effect = lower value",1.21 [resistant] (active)
same,normalized growth,"S. cerevisiae deletion strains, locus YER110C, stronger effect = lower value",1 (inactive)
same,normalized growth,"S. cerevisiae deletion strains, locus YER155C, strain BEM2, stronger effect = lower value",0.897 (active)
same,normalized growth,"S. cerevisiae deletion strains, locus YER167W, strain BCK2, stronger effect = lower value",0.692 (active)
same,normalized growth,"S. cerevisiae deletion strains, locus YGL078C, strain dbp3, stronger effect = lower value",1 (inactive)
same,normalized growth,"S. cerevisiae deletion strains, locus YGL086W, strain mad1, stronger effect = lower value",0.808 (active)
same,normalized growth,"S. cerevisiae deletion strains, locus YGL248W, strain PDE1, stronger effect = lower value",0.511 (active)
same,normalized growth,"S. cerevisiae deletion strains, locus YGR078C, strain PAC10, stronger effect = lower value",0.695 (active)
same,normalized growth,"S. cerevisiae deletion strains, locus YGR135W, strain pre9, stronger effect = lower value",0.683 (active)
same,normalized growth,"S. cerevisiae deletion strains, locus YGR229C, strain SMI1, stronger effect = lower value",0.132 (active) and 0.945 (inactive)
same,normalized growth,"S. cerevisiae deletion strains, locus YGR252W, strain gcn5, stronger effect = lower value",0.487 (active)
same,normalized growth,"S. cerevisiae deletion strains, locus YHR030C, strain SLT2, stronger effect = lower value",0.65 (active) and 0.981 (inactive)
same,normalized growth,"S. cerevisiae deletion strains, locus YHR079C, strain IRE1 (second series), stronger effect = lower value",0.902 (active)
same,normalized growth,"S. cerevisiae deletion strains, locus YHR079C, strain IRE1, stronger effect = lower value",0.959 (inactive)
same,normalized growth,"S. cerevisiae deletion strains, locus YHR094C, strain hxt1, stronger effect = lower value",1 (inactive)
same,normalized growth,"S. cerevisiae deletion strains, locus YHR200W, strain rpn10, stronger effect = lower value",0.914 (active)
same,normalized growth,"S. cerevisiae deletion strains, locus YIL066C, strain RNR3, stronger effect = lower value",0.571 (active)
same,normalized growth,"S. cerevisiae deletion strains, locus YIL073C, strain SPO22, stronger effect = lower value",0.279 (active)
same,normalized growth,"S. cerevisiae deletion strains, locus YIL125W, strain kgd1, stronger effect = lower value",1 (inactive)
same,normalized growth,"S. cerevisiae deletion strains, locus YIR030C, strain dcg1, stronger effect = lower value",0.917 (active)
same,normalized growth,"S. cerevisiae deletion strains, locus YJL095W, strain BCK1, stronger effect = lower value",0.354 (active) and 0.987 (inactive)
same,normalized growth,"S. cerevisiae deletion strains, locus YJL134W, strain LCB3, stronger effect = lower value",1.01 (inactive)
same,normalized growth,"S. cerevisiae deletion strains, locus YJL168C, strain set2, stronger effect = lower value",0.998 (inactive)
same,normalized growth,"S. cerevisiae deletion strains, locus YJL187C, strain SWE1 (second series), stronger effect = lower value",0.547 (active)
same,normalized growth,"S. cerevisiae deletion strains, locus YJR043C, strain POL32, stronger effect = lower value",0.69 (active)
same,normalized growth,"S. cerevisiae deletion strains, locus YJR066W, strain TOR1, stronger effect = lower value",0.965 (inactive)
same,normalized growth,"S. cerevisiae deletion strains, locus YJR075W, strain HOC1, stronger effect = lower value",0.36 (active) and 0.998 (inactive)
same,normalized growth,"S. cerevisiae deletion strains, locus YKL009W, strain mrt4, stronger effect = lower value",0.967 (inactive)
same,normalized growth,"S. cerevisiae deletion strains, locus YKL068W, stronger effect = lower value",0.999 (inactive)
same,normalized growth,"S. cerevisiae deletion strains, locus YKL085W, strain MDH1 (second series), stronger effect = lower value",0.992 (inactive)
same,normalized growth,"S. cerevisiae deletion strains, locus YKL085W, strain MDH1, stronger effect = lower value",0.992 (inactive)
same,normalized growth,"S. cerevisiae deletion strains, locus YKL190W, strain CNB1, stronger effect = lower value",0.604 (active)
same,normalized growth,"S. cerevisiae deletion strains, locus YKR001C, strain vps1, stronger effect = lower value",0.139 (active)
same,normalized growth,"S. cerevisiae deletion strains, locus YLR039C, strain RIC1, stronger effect = lower value",0.303 (active)
same,normalized growth,"S. cerevisiae deletion strains, locus YLR058C, strain SHM2, stronger effect = lower value",0.613 (active)
same,normalized growth,"S. cerevisiae deletion strains, locus YLR102C, strain apc9, stronger effect = lower value",0.999 (inactive)
same,normalized growth,"S. cerevisiae deletion strains, locus YLR113W, strain HOG1, stronger effect = lower value",0.979 (inactive)
same,normalized growth,"S. cerevisiae deletion strains, locus YLR262C, strain YPT6, stronger effect = lower value",0.289 (active)
same,normalized growth,"S. cerevisiae deletion strains, locus YLR268W, strain sec22, stronger effect = lower value",0.624 (active)
same,normalized growth,"S. cerevisiae deletion strains, locus YLR330W, strain CHS5, stronger effect = lower value",0.833 (active)
same,normalized growth,"S. cerevisiae deletion strains, locus YLR342W, strain FKS1 (second series), stronger effect = lower value",0.56 (active)
same,normalized growth,"S. cerevisiae deletion strains, locus YLR371W, strain rom2, stronger effect = lower value",0.978 (inactive)
same,normalized growth,"S. cerevisiae deletion strains, locus YLR418C, strain cdc73, stronger effect = lower value",0.451 (active)
same,normalized growth,"S. cerevisiae deletion strains, locus YML016C, strain PPZ1, stronger effect = lower value",0.65 (active)
same,normalized growth,"S. cerevisiae deletion strains, locus YML032C, strain rad52, stronger effect = lower value",0.825 (active)
same,normalized growth,"S. cerevisiae deletion strains, locus YML124C, strain tub3, stronger effect = lower value",1 (inactive)
same,normalized growth,"S. cerevisiae deletion strains, locus YMR078C, strain ctf18, stronger effect = lower value",1 (inactive)
same,normalized growth,"S. cerevisiae deletion strains, locus YMR223W, strain ubp8, stronger effect = lower value",0.816 (active)
same,normalized growth,"S. cerevisiae deletion strains, locus YMR263W, strain SAP30, stronger effect = lower value",0.733 (active) and 1 (inactive)
same,normalized growth,"S. cerevisiae deletion strains, locus YMR307W, strain GAS1, stronger effect = lower value",0.206 (active) and 1.03 (inactive)
same,normalized growth,"S. cerevisiae deletion strains, locus YNL067W, strain RPL9B, stronger effect = lower value",0.72 (active)
same,normalized growth,"S. cerevisiae deletion strains, locus YNL128W, strain TEP1, stronger effect = lower value",0.637 (active) and 1.1 (inactive)
same,normalized growth,"S. cerevisiae deletion strains, locus YNL153C, strain GIM3, stronger effect = lower value",0.732 (active) and 0.816 (inactive)
same,normalized growth,"S. cerevisiae deletion strains, locus YNL175C, strain NOP13, stronger effect = lower value",1.28 [resistant] (active)
same,normalized growth,"S. cerevisiae deletion strains, locus YNL183C, strain NPR1, stronger effect = lower value",0.935 (inactive)
same,normalized growth,"S. cerevisiae deletion strains, locus YNL197C, strain WHI3, stronger effect = lower value",1.19 [resistant] (active)
same,normalized growth,"S. cerevisiae deletion strains, locus YNL233W, strain BNI4, stronger effect = lower value",0.573 (active)
same,normalized growth,"S. cerevisiae deletion strains, locus YNL250W, strain rad50, stronger effect = lower value",0.988 (inactive)
same,normalized growth,"S. cerevisiae deletion strains, locus YNL271C, strain bni1, stronger effect = lower value",0.992 (inactive)
same,normalized growth,"S. cerevisiae deletion strains, locus YNL298W, strain CLA4, stronger effect = lower value",0.999 (inactive)
same,normalized growth,"S. cerevisiae deletion strains, locus YNL307C, strain MCK1, stronger effect = lower value",0.863 (active)
same,normalized growth,"S. cerevisiae deletion strains, locus YNL322C, strain KRE1, stronger effect = lower value",0.67 (active)
same,normalized growth,"S. cerevisiae deletion strains, locus YNR052C, strain pop2, stronger effect = lower value",0.773 (active)
same,normalized growth,"S. cerevisiae deletion strains, locus YOL006C, strain TOP1, stronger effect = lower value",0.138 (active)
same,normalized growth,"S. cerevisiae deletion strains, locus YOL012C, strain htz1",0.498 (inactive)
same,normalized growth,"S. cerevisiae deletion strains, locus YOL147C, strain pex11, stronger effect = lower value",0.984 (inactive)
same,normalized growth,"S. cerevisiae deletion strains, locus YOR061W, strain CKA2, stronger effect = lower value",0.646 (active)
same,normalized growth,"S. cerevisiae deletion strains, locus YOR069W, strain VPS5, stronger effect = lower value",0.861 (active)
same,normalized growth,"S. cerevisiae deletion strains, locus YOR083W, strain WHI5 (second series), stronger effect = lower value",0.985 (inactive)
same,normalized growth,"S. cerevisiae deletion strains, locus YOR136W, strain idh2, stronger effect = lower value",0.94 (inactive)
same,normalized growth,"S. cerevisiae deletion strains, locus YOR144C, strain elg1, stronger effect = lower value",1.01 (inactive)
same,normalized growth,"S. cerevisiae deletion strains, locus YOR184W, strain ser1, stronger effect = lower value",0.729 (active)
same,normalized growth,"S. cerevisiae deletion strains, locus YOR231W, strain MKK1, stronger effect = lower value",0.999 (inactive)
same,normalized growth,"S. cerevisiae deletion strains, locus YOR316C, strain cot1, stronger effect = lower value",0.996 (inactive)
same,normalized growth,"S. cerevisiae deletion strains, locus YPL055C, strain LGE1, stronger effect = lower value",0.268 (active)
same,normalized growth,"S. cerevisiae deletion strains, locus YPL256C, strain CLN2, stronger effect = lower value",0.962 (inactive)
same,normalized growth,"S. cerevisiae deletion strains, locus YPR119W, strain clb2, stronger effect = lower value",1.01 (inactive)
same,normalized growth,"S. cerevisiae deletion strains, locus YPR141C, strain kar3, stronger effect = lower value",0.997 (inactive)
same,normalized growth,"S. cerevisiae deletion strains, locus YPR163C, strain tif3, stronger effect = lower value",0.722 (active)
same,normalized growth,"S. cerevisiae deletion strains, locus YPR167C, strain met16, stronger effect = lower value",0.906 (active)
same,normalized growth,"S. cerevisiae deletion strains, strain wtn01, stronger effect = lower value",0.776 (active)
same,normalized growth,"S. cerevisiae strains, strain wild type, stronger effect = lower value",0.592 (active)

# Source: PubChem BioAssay AID1159580 (chemical genetic matrix, 2015)
